Measured values: the supplement of paper PMC6555819

Key:
Assay in all cases: PBM binding z-score (relative to random genomic background probes); higher = stronger binding; sequences stand for … in GC…GCGATTGACAGCGTAGAATGAAGG
[1] = test system: RARb homodimer (NR concentration 270 nM)
Method in brief: (§1)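 Binding buffer was PBS pH 7.4 with 2% milk, 0.02% Triton X-100, 1 mM DTT, 0.2 mg/mL BSA and 0.4 mg/ml salmon testes DNA. In it, ligand-free nuclear receptor dimers were incubated 1 h on custom Agilent 4×180K protein-binding microarrays carrying double-stranded probes. Antibodies against each partner (one per run) detected binding, and z-scores were calculated against random background probes after regression normalization of scanned fluorescence.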

[2] = test system: RARg:RXRa (NR concentration 270 nM, RXRa partner concentration 90 nM)
Method in brief: as §1

[3] = test system: RARg homodimer (NR concentration 270 nM)
Method in brief: as §1

[4] = test system: RXRa DBDmut IVT, anti-RXR (DBD mutation: RXRa K156A/R161A, NR concentration 90 nM)
Method in brief: as §1

[5] = test system: RXRa homodimer (NR concentration 180 nM)
Method in brief: as §1

[6] = test system: THRa:RXRa (NR concentration 90 nM, RXRa partner concentration 90 nM)
Method in brief: as §1

[7] = test system: THRa homodimer (NR concentration 90 nM)
Method in brief: as §1

[8] = test system: VDR homodimer (NR concentration 270 nM)
Method in brief: as §1

Sequence	PBM binding z-score [1]	PBM binding z-score [2]	PBM binding z-score [3]	PBM binding z-score [4]	PBM binding z-score [5]	PBM binding z-score [6]	PBM binding z-score [7]	PBM binding z-score [8]
TCATATAGGTAAATGCTAGGTGAATGTCCGATCT	0.278	0.529	0.626	1.46	0.893	1.49	0.604	0.143
ATCGAAAGGTCGAGGAGAGTATAGAGAAAGGGAA	2.25	4.13	3.86	0.539	4.21	1.94	-0.151	0.103
TCATTTAGGTAATACAGGTGAAAGTCGGCATCTA	0.788	0.841	0.652	1.96	1.33	1.58	1	0.57
ATCGAAAGGTCGAAGGTGAGTGTACCCACCCGAA	2.58	4.02	3.37	0.847	5.11	2.3	0.0687	0.737
ACTAGCAAGCCAAGGGTCACTCAAGATTAGTCCG	3.62	3.45	3.58	0.334	3.69	2.51	0.0458	1.08
CGTCCAAGGTCAAAGTTCAGTGAAGAGATGACGG	4.6	7.44	7.1	4.25	8.84	4.31	1.92	4.39
ACTGGTTGGTCAGCTGAGGTCACACACAATTCGG	4.63	4.08	4.57	1.23	4.2	5.13	5.73	4.2
AATACAGGGCCACTAGGCCAGAGTAGGTACGAAT	0.294	0.551	0.711	-0.4	0.289	-0.0637	-0.308	0.318
CGTCAAAGTTCAAGGTGACGTAACAGAAAGCAGC	4.19	5.57	6.39	4.67	4.63	3.25	1.36	3.17
TCTAGCAGGCCAGAGGGTTACTCAAGAGGTACGG	-0.00314	0.101	0.0155	-0.179	0.47	-0.0959	-1.11	-0.658
AGAAGGAGGTTATACGTAGATCAGGGAAGAAAGT	1.26	1.3	1.11	0.234	1.59	1.28	0.665	0.752
CGTCCAAGGTCAAAAGTCAGTGAAGAGATGACGG	3.25	5.69	5.8	3.57	6.1	3.41	1.3	1.86
TCTCGGAGGCCACGAAAGGTCAGAGCTCGACATC	4.92	4.88	5.06	0.746	4.3	4.02	0.552	0.735
ATCTCTTGGTAAAAGTTCAGTGAATCCCGAGGAT	2.43	1.43	1.95	0.705	1.02	0.75	0.436	1.86
ATATGTAGGTTACGGGTCATTCAGGTTGGTTCGC	3.24	3.35	2.58	1.69	4.31	3.15	1.49	3.37
AGAATGAGGTTACCAAAAATCAGGGAAACGCTTG	0.769	1.84	1.53	1.07	2.47	2.57	1.03	0.541
AGAATGAGTTTACCAAAGATCAGGGAAACGCTTG	-0.757	-0.0513	0.236	3	0.272	-0.103	-0.687	1.78
ACTAGTAGTTGACTTAGGGCAACCGATACGACGC	0.773	0.36	0.487	-0.14	0.393	1.44	-0.151	-0.0873
GCGGCTGGGGCATCAGCAGGTTACCATAACTTAA	1.16	0.705	0.632	-0.632	0.166	1.01	-0.483	-0.207

Sequence	PBM binding z-score [1]	PBM binding z-score [2]	PBM binding z-score [3]	PBM binding z-score [4]	PBM binding z-score [5]	PBM binding z-score [6]	PBM binding z-score [7]	PBM binding z-score [8]
GCTGCTAGGTCAGGTTGGTCAGCGAACGGGTACG	2.73	2.68	4.03	0.514	1.11	1.8	0.422	0.896
ATATGTAGGTTAGCTGGGGTCATTCAGACTAGGC	3.87	4.18	2.91	2.27	5.35	5.18	3.18	5.47
CCGACTGGGGCATTAGGTTACCATAAGCCAGCCC	0.851	0.715	0.58	-0.386	0.21	0.535	0.0828	-0.601
AGAACGAGGGCACGATGAGTTGATAGCAGAGTAG	1.22	2.18	2.42	1.77	1.57	2.03	0.236	1.66
TCTTGTAGATCAGCAGGTTCAGAAAGCTGGCCAA	-0.402	-0.138	-0.569	0.668	0.303	0.00022	-0.821	1.58
TCTTGTAGATCAAATGTTAAGAAAGCCGAAGCCT	-0.797	-0.173	-0.241	1.15	0.176	-0.551	-0.39	-0.522
GCGACTGGGCCATCAGCAGGTTACCATAACTTAA	0.461	-0.0254	0.0324	-0.654	-0.151	0.132	-0.441	-0.661
ATATGTACGTTACATCCGGGTCATTCAGGCTATG	2.41	1.61	1.24	1.2	2.07	3.14	2.93	2.95
TTACCAAGGTGAGCTGAGGTCGTTGACCCAACTC	2	1.58	0.471	0.101	2.03	4.79	2.16	1.65
CGTCAAAGTGCAAGGTAACGTAACAGAAAGCAGC	0.846	0.771	1.24	1.21	0.508	1.08	0.0291	0.017
AATACAGGGTTACTAGGCCAGAGTAGGTACGAAT	0.925	1.24	0.893	0.264	1.57	1.07	0.206	0.675
TCGAGTTGGTCACGGAGGTCACACACGACGGGTA	4.47	4.77	4.81	1.32	4.92	3.77	2.24	3.52
TAGCCTAGGTCAGATCGGGCCAGGATACGCTATA	1.88	2.77	3.35	-0.775	1.45	4.2	0.225	-0.433
TCTTGTAGATCAACAGAGGTTAAGAAAGTGCGCT	1.45	0.848	0.565	0.665	1.68	2.55	-0.186	0.274
TCAGACAGTTGAAGGTAACTCAGGTACGCAGTCG	-0.0141	0.206	0.167	1.29	0.943	1.17	0.195	0.508
GACACAGGGTCAAGGCCAGAGTACGCGTATTGAT	3.64	5.52	5.02	2.59	6.19	3.64	0.875	2.13
ATCTCTAGGGAAAAGTTCAGTGAATCCCGAGGAT	2.03	1.23	1.69	0.323	0.636	0.24	-0.457	1.22
TTACCGAGGTGAAGGTCGTTGATCCCTCTGTAGA	1.72	1.58	1.02	-0.12	2	2.66	1.16	0.99
CACGAAAGGTCGTGCTCAGGTGAGTATACCAAAC	2.88	5.37	4.66	2.24	5.36	3.96	1.18	1.46

Sequence	PBM binding z-score [1]	PBM binding z-score [2]	PBM binding z-score [3]	PBM binding z-score [4]	PBM binding z-score [5]	PBM binding z-score [6]	PBM binding z-score [7]	PBM binding z-score [8]
GCATATAGGTAATACAAGGTGACAGTCCGATTGT	0.679	0.651	0.825	0.299	0.86	4.15	0.967	0.0173
ATCGAAAGGTCGACGAGCTGAGTATACACCGTTT	2.38	3.86	3.6	1.09	4.01	1.58	-0.705	0.176
CCTAGTTCGTCAAGGTCACACACGCTATAGGTAC	4.36	4.84	4.77	4.16	4.74	4.39	4.47	6.91
CCGACTGGGGCAGAAAGGTTAGCATACCATCCGG	1.74	0.906	0.862	-0.65	0.988	0.31	-0.682	-0.346
CCGACTGGGGCAGAAAGGTTACCATCCCATCCGG	2.3	1.44	1.19	-1.13	1.48	0.817	-0.666	-0.162
CGAACTAGGTCATCAAGGACAGTGAATACATTGA	3.18	3.95	4.85	1.92	2.67	3.87	2.11	1.83
CAAACTAGTTCAAGGTCAAAGTCGGTTTGTGCCA	4.53	4.97	4.53	3.32	4.79	4.05	4.02	4.9
TCTCTGAGGACACGAAAGGTCAGAGCTCGACATC	4.78	4.77	5.31	1.55	3.99	4.45	4.15	1.21
CCAGACAGGTGAGAAGGTAACACAGCCTCGATTA	1.03	0.858	0.833	0.148	0.73	0.62	0.195	0.124
CCTAGTCGGTCAAGGTCACACACGCTATAGGTAC	4.9	5.15	5.64	2.13	4.64	4.26	4.28	3.91
TTACCAAGGTGAAAGGTCGTTCATGCACGCCTTG	2.8	4.33	2.27	0.778	5.93	3.24	0.876	1.96
TCTGCTAGGTCAACAATGGTCAGCTAATCTGCTA	3.37	4.13	4.92	1.33	2.64	3.08	0.805	-0.0461
TCTAGCAGGCCAGAGGTTCACTCAAGAGGTACGG	0.483	0.466	0.306	0.415	0.756	0.0642	-0.939	1.54
TTGCCTAGGTCAGATCGGGCCAGTATACGCTATA	2.16	2.77	3.6	0.0965	1.51	3.9	-0.108	-0.389
TCGAGTAGGTTAGTTGGGGCATTCAGCCAACATA	0.525	-0.065	-0.0945	0.0825	-0.226	1.01	-0.251	-0.0385
CGTCCAAGGTCAAAGGTCAGTTAAGAGATGACGG	5.64	8.47	7.74	3.83	9.85	5.11	2.91	3.63
TCATATAGGTAAACAGGGGAAAGTCCGTAAGTTA	0.507	0.245	0.0765	1.97	0.978	0.404	0.286	0.312
CAAACTAGGTCACAGACGTCAAAGTCCGTGCGTA	3.28	4.49	5.14	1.98	3.61	3.32	1.23	0.686
AGTCAAAGTCCAGGACGAGGTAACGTAAAGCACG	0.381	0.451	0.688	-0.0759	0.28	1.89	1.14	-0.089
